Experimental data from PubChem BioAssay (EPA / NIEHS).
Where “and” joins values, the source holds several entries; their conditions need not be identical. Identical values can stand only once. Results filed as inconclusive are left out. Calls of active or inactive are those of the source. How the source made its calls: active means hit-call score of the fitted dose curve at least 0.9, where 1 is the maximum; inconclusive means response in the unintended direction; inactive means score below 0.9.

Key:
[1] = biological target: Cellular tumor antigen p53 (Homo sapiens) (UniProt P04637); assay: TOX21_p53_BLA_p2_ratio: Tox21 HCT-116 p53 Agonism Beta-lactamase Assay, Ratio, Phase 2 (AID 2283592)
Summary of the method: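 Read-out is the blue/green (460/530 nm, 405 nm excitation) ratio after 2 h CCF4-AM loading, fitted as gain versus DMSO. Compounds, pinned at 217-fold dilution from DMSO stocks, stayed 16 h on HCT-116 beta-lactamase reporter cells seeded 5 h earlier.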

[2] = TOX21_p53_BLA_p3_viability: Viability Assessment in the Tox21 HCT-116 p53 Agonism Beta-lactamase Assay, Phase 3 (AID 2283593);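 further: cells exposed to compound for 16 h before reading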
Summary of the method: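 HCT-116 cells (4000/well) rested 5 h at 37C, then got DMSO compounds by pin tool (217-fold dilution) for 16 h at 37C, 5% CO2. After the bla read, CellTiter-Glo was added and luminescence read at 30 min, room temperature.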

[3] = biological target: Cellular tumor antigen p53 (Homo sapiens) (UniProt P04637); assay: TOX21_p53_BLA_p3_ratio: Tox21 HCT-116 p53 Agonism Beta-lactamase Assay, Ratio, Phase 3 (AID 2283596)
Summary of the method: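 Cells were seeded at 4000/well, rested 5 h at 37C, then dosed with DMSO compound solutions (217-fold dilution) for 16 h. CCF4-AM substrate was loaded for 2 h at room temperature, and the 460/530 nm emission ratio was fitted for gain of signal versus DMSO.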

[4] = TOX21_p53_BLA_p4_viability: Viability Assessment in the Tox21 HCT-116 p53 Agonism Beta-lactamase Assay, Phase 4 (AID 2283597);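 further: hits lower the luminescence signal meaning cytotoxicity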
Summary of the method: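 Cytotoxicity as reduced cellular ATP (CellTiter-Glo luminescence, 30 min room temperature), measured in the same wells following the CCF4 FRET p53 reading. Human HCT-116 cells received compounds in DMSO (217-fold dilution) for 16 h.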

[5] = biological target: Cellular tumor antigen p53 (Homo sapiens) (UniProt P04637); assay: TOX21_p53_BLA_p5_ratio: Tox21 HCT-116 p53 Agonism Beta-lactamase Assay, Ratio, Phase 5 (AID 2283599)
Summary of the method: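 HCT-116 cells carrying a p53-inducible beta-lactamase reporter were seeded at 4000 cells/well and dosed after 5 h with compound in DMSO (217-fold dilution). After 16 h at 37C, CCF4-AM substrate was added for 2 h, and the 460/530 nm emission ratio was scored as gain-of-signal versus DMSO.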

[6] = biological target: Cellular tumor antigen p53 (Homo sapiens) (UniProt P04637); assay: TOX21_p53_BLA_p4_ratio: Tox21 HCT-116 p53 Agonism Beta-lactamase Assay, Ratio, Phase 4 (AID 2283601)
Summary of the method: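 HCT116 cells carrying an inducible beta-lactamase reporter were plated at 4000 cells/well, rested 5 h, then exposed to compounds in DMSO (217-fold dilution) for 16 h at 37C. CCF4-AM substrate was loaded 2 h at room temperature; 460/530 nm emission ratio scored gain-of-signal versus DMSO.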

[7] = Tanguay_ZF_120hpf_MORT_legacy: (Legacy) Oregon State University Tanguay Lab 120 Hour Post-fertilization zebrafish Assay for Mortality (AID 2283633)
Summary of the method: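 Static waterborne exposure from 6 to 120 hpf at 28C of single dechorionated wild-type (5D) embryos per well, 0.64% DMSO final. Death recorded present/absent by brightfield at 24 and 120 hpf.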

[8] = Tanguay_ZF_120hpf_YSE_legacy: (Legacy) Oregon State University Tanguay Lab 120 Hour Post-fertilization zebrafish Assay for Yolk Sac Edema (AID 2283634);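 on AC50: actives raise the incidence of yolk sac edema above the DMSO baseline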
Summary of the method: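 Presence or absence of yolk sac edema was recorded at 120 hpf in surviving larvae. These were wild-type Tropical 5D embryos, chorion removed at 4 hpf, held in static exposure at 28C from 6 hpf with 0.64% DMSO vehicle.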

[9] = Tanguay_ZF_120hpf_AXIS_legacy: (Legacy) Oregon State University Tanguay Lab 120 Hour Post-fertilization zebrafish Assay for Body Axis Malformation (AID 2283635);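 on AC50: potency for an increased fraction of larvae scored with body axis malformation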
Summary of the method: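 Binary scoring of axis defects at 120 hpf under brightfield, fitted positive versus DMSO. Tropical 5D embryos, chorion removed by pronase at 4 hpf, were singly exposed in sealed, dark plates at 28C from 6 hpf; DMSO 0.64% final.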

[10] = Tanguay_ZF_120hpf_EYE_legacy: (Legacy) Oregon State University Tanguay Lab 120 Hour Post-fertilization zebrafish Assay for Eye Malformation (AID 2283636);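 further: binary presence or absence of eye malformation scored by brightfield in 120 hpf larvae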
Summary of the method: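 Static waterborne exposure of dechorionated zebrafish embryos (strain Tropical 5D), 6 to 120 hpf, sealed plates at 28C, 0.64% DMSO vehicle. Eye malformation is scored as a binary endpoint, with gain of signal analysed relative to DMSO.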

[11] = Tanguay_ZF_120hpf_SNOU_legacy: (Legacy) Oregon State University Tanguay Lab 120 Hour Post-fertilization zebrafish Assay for Snout Malformation (AID 2283637)
Summary of the method: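 Dechorionated zebrafish, individually housed from 6 hpf in covered, sealed wells at 28C with 0.64% DMSO vehicle, were examined at 120 hpf for snout malformation. Responses were binary and analysed positive-direction relative to DMSO.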

[12] = Tanguay_ZF_120hpf_JAW_legacy: (Legacy) Oregon State University Tanguay Lab 120 Hour Post-fertilization zebrafish Assay for Jaw Malformation (AID 2283638);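 on AC50: active means more embryos with jaw malformation than DMSO controls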
Summary of the method: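 Binary jaw-malformation call at 120 hpf by brightfield microscopy. Embryos (Tropical 5D strain, chorion removed at 4 hpf) were dosed statically at 6 hpf, one per well, at 28C with 0.64% DMSO. Embryos that died were not scored.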

[13] = Tanguay_ZF_120hpf_OTIC_legacy: (Legacy) Oregon State University Tanguay Lab 120 Hour Post-fertilization zebrafish Assay for Otic Vesicle Malformation (AID 2283639)
Summary of the method: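 Brightfield scoring at 120 hpf, binary present/absent; DMSO negative control, 5uM trimethyltin chloride positive control. Static exposure at 28C, final DMSO 0.64% (vol/vol). Dead embryos not scored for malformation.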

[14] = Tanguay_ZF_120hpf_PE_legacy: (Legacy) Oregon State University Tanguay Lab 120 Hour Post-fertilization zebrafish Assay for Pericardial Edema (AID 2283640);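 on AC50: potency for increased incidence of pericardial edema versus DMSO baseline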
Summary of the method: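 Scoring was binary, by brightfield microscopy at 120 hpf, and skipped where mortality occurred. Wild-type embryos were kept under sealed, foil-covered static exposure at 28C in 0.64% (vol/vol) DMSO.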

[15] = Tanguay_ZF_120hpf_BRAI_legacy: (Legacy) Oregon State University Tanguay Lab 120 Hour Post-fertilization zebrafish Assay for Brain Malformation (AID 2283641)
Summary of the method: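 Binary brightfield scoring of brain malformation at 120 hpf in Tropical 5D larvae held under static exposure at 28C (0.64% v/v DMSO), non-mortality endpoints skipped if dead. Positive control: 5uM trimethyltin chloride; fit versus DMSO.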

[16] = Tanguay_ZF_120hpf_SOMI_legacy: (Legacy) Oregon State University Tanguay Lab 120 Hour Post-fertilization zebrafish Assay for Somite Malformation (AID 2283647)
Summary of the method: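 Binary somite-defect scoring at 120 hpf, omitted for embryos that died, in wild-type (Tropical 5D) zebrafish with chorion removed by pronase at 4 hpf; static exposure began 6 hpf, single embryos per well, 28C, 0.64% DMSO; fitted positive versus DMSO.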

[17] = Tanguay_ZF_120hpf_PFIN_legacy: (Legacy) Oregon State University Tanguay Lab 120 Hour Post-fertilization zebrafish Assay for Pectoral Fin Malformation (AID 2283648);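 further: each larva judged yes or no for fin defect by brightfield with dead larvae skipped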
Summary of the method: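 Scoring of pectoral fin malformation was binary, made at 120 hpf on larvae exposed statically from 6 hpf after enzymatic chorion removal. Activity was fitted upward relative to DMSO controls at 0.64% (vol/vol).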

[18] = Tanguay_ZF_120hpf_CFIN_legacy: (Legacy) Oregon State University Tanguay Lab 120 Hour Post-fertilization zebrafish Assay for Caudal Fin Malformation (AID 2283649)
Summary of the method: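 Binary brightfield scoring of caudal fin defects at 120 hpf after static, light-shielded exposure at 28C from 6 hpf. Tropical 5D embryos, chorion removed with pronase at 4 hpf, final DMSO 0.64%.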

[19] = Tanguay_ZF_120hpf_PIG_legacy: (Legacy) Oregon State University Tanguay Lab 120 Hour Post-fertilization zebrafish Assay for Pigmentation Malformation (AID 2283650)
Summary of the method: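 Endpoint is incidence of abnormal pigmentation at 120 hpf in dechorionated 5D zebrafish exposed singly from 6 hpf at 28C, DMSO vehicle at 0.64%. Embryos dying by 24 or 120 hpf are excluded from scoring.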

[20] = TOX21_p53_BLA_p5_viability: Viability Assessment in the Tox21 HCT-116 p53 Agonism Beta-lactamase Assay, Phase 5 (AID 2283600)
Summary of the method: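 Viability came from CellTiter-Glo ATP luminescence, read after 30 min at room temperature. Before this, HCT-116 p53-bla cells (4000/well) had 16 hours of compound exposure at 37C, with DMSO stocks diluted 217-fold on transfer.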

Measured: AC50

Chain of Cellular tumor antigen p53 (Homo sapiens) (P04637 whole entry, looked up): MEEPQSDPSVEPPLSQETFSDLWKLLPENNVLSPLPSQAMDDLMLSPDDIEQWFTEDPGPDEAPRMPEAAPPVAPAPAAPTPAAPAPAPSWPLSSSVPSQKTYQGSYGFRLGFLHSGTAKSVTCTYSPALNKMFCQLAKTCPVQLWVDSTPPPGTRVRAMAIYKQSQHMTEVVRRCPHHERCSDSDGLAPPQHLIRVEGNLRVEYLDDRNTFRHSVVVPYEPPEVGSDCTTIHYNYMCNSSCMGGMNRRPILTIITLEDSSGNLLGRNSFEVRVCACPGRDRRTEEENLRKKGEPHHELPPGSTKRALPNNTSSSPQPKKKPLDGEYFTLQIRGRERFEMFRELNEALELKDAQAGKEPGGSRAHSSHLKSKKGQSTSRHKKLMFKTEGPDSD

Oc1ccc(Cc2ccccc2O)cc1
inactive: [1] | [2] | [3] | [4] | [5]

O=C(CCCN1CCC(O)(c2ccc(Cl)cc2)CC1)c1ccc(F)cc1
active: [8] 13.1 µM | [9] 5.66 µM | [10] 4.96 µM | [11] 2.46 µM | [12] 5.66 µM | [14] 3.98 µM | [15] 4.16 µM | [17] 5.92 µM
not listed: [4] | [20]
inactive: all other assays above

NNc1nc(-c2ccc([N+](=O)[O-])cc2)cs1
active: [1] 40.1 µM | [3] 55.7 µM | [5] 39.6 µM | [6] 43.5 µM
inactive: [2] | [20]

COc1ccccc1NC(=O)c1cc2ccccc2cc1O
active: [1] 14 µM | [6] 36.1 µM
inactive: [2] | [3] | [5] | [20]

CCC(=O)O
inactive: [1] | [3] | [5] | [6]

Cc1cc(Cc2cc(C)cc(C(C)(C)C)c2O)c(O)c(C(C)(C)C)c1
active: [1] 27.1 µM and 46 µM | [2] 19.1 µM and 20.2 µM | [3] 44.8 µM and 57.1 µM | [5] 33.6 µM and 41.4 µM | [20] 17.7 µM and 16.7 µM | [6] 24.2 µM and 48.1 µM

CCCCCCCCCCCCCCCCCC[N+](C)(C)Cc1ccccc1
active: [1] 74.3 µM | [2] 24.4 µM | [3] 60.6 µM | [20] 15 µM | [6] 69.6 µM
inactive: [5]

C=CC(C)(CCC=C(C)C)OC(C)=O (stereo unspecified)
inactive: [1] | [2] | [3] | [5] | [6]

CCCCCCc1ccc(N)cc1
inactive: [1] | [2] | [3] | [5] | [6]

CCOC(=O)CN[C@@H](C(=O)N1CC[C@H]1C(=O)NCc1ccc(/C(N)=N/O)cc1)C1CCCCC1
inactive: [1] | [2] | [3] | [6]

CCCCCCCCCCCC[N+](C)(C)CCCCCCCCCCCC
active: [1] 41.4 µM | [2] 50.7 µM | [3] 66.5 µM | [5] 56.6 µM | [6] 32.3 µM

Cc1cc(C(C)(C)C)c(O)c(C(C)(C)C)c1
inactive: [1] | [2] | [3] | [5] | [6]

CC(C)(C)C1CCCCC1O (stereo unspecified)
inactive: [1] | [2] | [4] | [5] | [6]

O=C(O)c1cccc(C(=O)O)n1
inactive: [1] | [2] | [3] | [5] | [20] | [6]

O=C(NO)c1ccccc1
inactive: [1] | [2] | [3] | [5] | [6]

CC(=O)CC(C)C
inactive: [1] | [3] | [5] | [20] | [6]

O=C(c1ccccc1)c1ccccc1
not listed: [4] | [15] | [20]
inactive: all other assays above

C=CC(=O)OCC(CO)(COCC(COC(=O)C=C)(COC(=O)C=C)COC(=O)C=C)COC(=O)C=C
inactive: [3]
active: [1] 78.7 µM | [2] 3.91 µM | [5] 82.5 µM | [6] 65 µM

O=C1c2ccccc2C(=O)c2c(O)c(O)cc(O)c21
inactive: [3] | [5]
active: [1] 42.8 µM | [6] 50.1 µM

O=C(O)C(=O)O
inactive: [1] | [3] | [5] | [6]

CCCCCCCCCC=CCC1CC(=O)OC1=O (stereo unspecified)
inactive: [1] | [2] | [3] | [5] | [6]

NCc1cccc(CN)c1
inactive: [1] | [3] | [4] | [6]

NS(=O)(=O)O
inactive: [1] | [2] | [3] | [5] | [20] | [6]

CC(O)COc1ccccc1 (stereo unspecified)
inactive: [1] | [2] | [3] | [5] | [6]

CC(C)(C)c1ccc(CCC=O)cc1
inactive: [1] | [2] | [3] | [5] | [6]

CCC(=O)C=Cc1ccc(OC)cc1
inactive: [1] | [2] | [3] | [5] | [20] | [6]

CNNCc1ccc(C(=O)NC(C)C)cc1
inactive: [1] | [2] | [3] | [5] | [6]

Clc1ccc(Nc2nnc(Cc3ccncc3)c3ccccc23)cc1
inactive: [1] | [3] | [5] | [6]

COCN(COC)c1nc(N(COC)COC)nc(N(COC)COC)n1
inactive: [1] | [3] | [5]

O=C(Nc1cccc([N+](=O)[O-])c1)c1cc2ccccc2cc1O
inactive: [2]
active: [1] 1.17 µM | [3] 1.1 µM | [5] 4.65 µM | [6] 11.6 µM

C[C@]12CC[C@@H]3c4ccc(O)cc4CC[C@H]3[C@@H]1C[C@@H](O)[C@@H]2O
inactive: [1] | [2] | [3] | [5] | [6]

c1ccc(CNc2ncnc3c2ncn3C2CCCCO2)cc1 (stereo unspecified)
inactive: [4]

CCCC=O
inactive: [4]
